Hits are enriched below; roughly 4.6% of the tested compounds scored in any of these assays.
TIM10 inh: growth inhibitors of isogenic TIM10 control yeast, primary screen, counter-screen for tim10-1 yeast inhibitor project, luminescence, uHTS; 330,000 tested, 1.4% active; S. cerevisiae TIM10 strain growth, BacTiter-Glo luminescence, 24 h; AID 463195, 2010; inhibition, % at 10 µM;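 active means inhibition of 40% or more at the single tested concentration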;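 further: wild-type TIM10 isogenic control strain grown at permissive 25 °C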
PfHsp90 yeast 2: growth inhibition of PfHsp90-expressing yeast, primary screen, antimalarial PfHsp90 inhibitor project, S. cerevisiae, BacTiter-Glo luminescence, single point, set 2 | inhibition, % at 9.4 µM | 310,000 tested, 0.32% active | BacTiter-Glo ATP, 48 h; yeast lacking PDR1 and PDR3 efflux regulators;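 active means every replicate shows inhibition above about 80%, whatever the replicate mean, limit read from the data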
tim23-1 inh: growth inhibitors of tim23-1 mutant yeast, primary screen, luminescence, uHTS. S. cerevisiae tim23-1 growth, BacTiter-Glo luminescence, 24 h. inhibition, % at 20 µM. 330,000 tested, 1.3% active. AID 463212, 2010;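 active means growth inhibition of the mutant yeast at or above 50%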;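 further: temperature-sensitive mutant grown at 25 °C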
SKKanGAS inh: S. pyogenes SKKanGAS growth inhibitors in kanamycin, primary screen, streptokinase expression inhibitor project, SKKanGAS strain, BacTiter-Glo luminescence; 6 h; inhibition, % at 7.5 µM; 300,000 tested, 1.3% active; AID 1662, 2009;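 active means mean replicate score, as percent of positive control median, at least 50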;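 further: strain carries kanamycin resistance gene driven by streptokinase promoter and grows in 40 µg/ml kanamycin; loss of luminescence reflects streptokinase promoter inhibition or plain growth inhibition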
tim10-1 inh: growth inhibitors of tim10-1 mutant yeast, primary screen, luminescence, uHTS; S. cerevisiae tim10-1 ts strain growth, BacTiter-Glo, 24 h; inhibition, % at 20 µM; 330,000 tested, 2.2% active; AID 463190, 2010;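 active means inhibition of at least 40%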;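 further: mutant grown at 25 °C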
V-ATPase pHluor: regulators of yeast V-ATPase proton pumping, primary screen, pHLuorin cytosolic pH fluorescence | S. cerevisiae | AID 504577, 2011 | response, % at 10 µM | 350,000 tested, 0.37% active; in the data active means response mostly above about 7.3%, no sharp cut-off; inactive means mostly below about 5.4%; further: actives read high
V-ATPase pH SP: yeast V-ATPase proton pumping modulators, confirmation, S. cerevisiae, pH-sensitive GFP, second cherry-pick | shares compounds with V-ATPase pHluor | S. cerevisiae pHLuorin cytosolic pH, V-ATPase proton transport | response, % at 10 µM | 980 tested, 2% active | AID 602197, 2012; in the data active means response above about 24%
Large screens that a line does not name were inactive (follow-up assays come after a bar, where shown).

O=C1C=C(c2ccc(C(=O)O)cc2)C[C@@H](c2ccc(F)cc2)C1	V-ATPase pHluor 9.7 (no result: SKKanGAS inh) | V-ATPase pH SP inactive
CCNC(=O)COC(=O)CCC(=O)c1ccc(F)cc1	none | V-ATPase pH SP inactive
Cc1nc2ccsc2c(=O)n1-c1ccc(Cl)cc1	none | V-ATPase pH SP inactive
NS(=O)(=O)c1ccc(CCNC(=O)c2ccco2)cc1	V-ATPase pHluor 11 | V-ATPase pH SP inactive
CCNc1nnc(CCn2nc(C)c(Br)c2C)s1	V-ATPase pHluor 18 | V-ATPase pH SP inactive
CN(C)CCCN(C(=O)c1ccc2c(c1)CCCC2)c1nc2ccc(F)cc2s1	V-ATPase pHluor 19 | V-ATPase pH SP inactive
Cc1ccc(C)c(OCc2ccc(C(=O)Nc3ccc([N+](=O)[O-])cn3)o2)c1	V-ATPase pHluor 9.9 (no result: SKKanGAS inh) | V-ATPase pH SP inactive
CCn1ncc(/C=C2/SC(=S)NC2=O)c1C	none
COc1ccccc1N1CCN(C2CCCN(S(=O)(=O)c3ccc(C)cc3)C2)CC1 (stereo not drawn)	V-ATPase pHluor 10 | V-ATPase pH SP inactive
COCCCNC(=O)c1c(N)n(/N=C/c2cccnc2)c2nc3ccccc3nc12	none
COc1cc(C)nc(-c2csc(C)n2)n1	none
Cc1csc(NC(=O)CSc2nncn2C)n1	V-ATPase pHluor 13 | V-ATPase pH SP inactive
C/C(=N\Nc1ccc(C(=O)O)cc1)c1ccc(Cl)s1	none (no result: SKKanGAS inh)
Cc1cc(NC(=O)c2cc(-c3ccc(Br)cc3)on2)no1	V-ATPase pHluor 10 | V-ATPase pH SP inactive
O=C(C1CCCN(S(=O)(=O)c2cccc3nsnc23)C1)N1CC=C(c2ccccc2)CC1 (stereo not drawn)	none (no result: SKKanGAS inh)
COC(=O)C1=C(C(=O)OC)SC(=C2C(=S)C(C)(C)N(C(=O)CC(C)C)c3ccccc32)S1	none
COc1ccccc1CNC(=O)C1CCN(c2ncnc3c2nc2n3CCCCC2)CC1	V-ATPase pHluor 12 | V-ATPase pH SP inactive
NS(=O)(=O)c1cccc(C(=O)OCC(=O)NC2CCCc3ccccc32)c1 (stereo not drawn)	none (no result: PfHsp90 yeast 2, SKKanGAS inh)
Cc1cc(=O)oc2cc(OCC(=O)NC3CC(C)(C)NC(C)(C)C3)ccc12	V-ATPase pHluor 11 | V-ATPase pH SP inactive
COCCn1c(SCC(=O)NC2CCCCC2)nnc1-c1ccncc1	none
Cc1ccc(S(=O)(=O)NC(=O)NCCCCNC(=O)NS(=O)(=O)c2ccc(C)cc2)cc1	V-ATPase pHluor 18 | V-ATPase pH SP inactive
Clc1ccc(-c2cc(COc3ccc4ccccc4c3)no2)cc1	none
COc1ccc(OCC(=O)Nc2ccc(C(=O)Nc3ccccc3C(=O)O)cc2)cc1	none
COc1ccc([N+](=O)[O-])cc1N(CC(=O)N1CCN(Cc2ccccc2)CC1)S(C)(=O)=O	V-ATPase pHluor 8.8 | V-ATPase pH SP inactive
C[C@@H]1CCCCO[C@@H](CN(C)S(=O)(=O)c2cn(C)cn2)[C@@H](C)CN([C@H](C)CO)C(=O)c2cc(N(C)C)ccc2O1	none (no result: TIM10 inh, PfHsp90 yeast 2, tim23-1 inh, SKKanGAS inh, tim10-1 inh)
Cc1cc(Nc2cccc(C(=O)O)c2)n2ncnc2n1	none
CCOc1ccccc1N(CC(=O)Nc1cccnc1)S(=O)(=O)c1ccc(C)cc1	V-ATPase pHluor 9.9 | V-ATPase pH SP inactive
CCOC(=O)Cn1c(=O)n(CC(=O)OCC)c2ccccc21	none | V-ATPase pH SP inactive
COc1ccc(NC2c3ncccc3C(=O)N2Cc2cccs2)cc1 (stereo not drawn)	none
Cc1cc(C)c(NC(=O)CC(=O)c2ccccc2)c(Cl)c1	none
Cc1cc(N/N=C/c2ccccc2)nc(NCc2ccccc2)n1	none
O=C(NCc1nc2ccccc2[nH]1)c1ccco1	none
CC(C)C1C(=O)N(Cc2cn(CC3CCCCC3)nn2)CCS(=O)(=O)N1Cc1ccc(-c2cccc(CO)c2)cc1 (stereo not drawn)	none (no result: TIM10 inh, PfHsp90 yeast 2, tim23-1 inh, SKKanGAS inh, tim10-1 inh)
O=c1c(C=Nc2ccc(Cl)cc2)c[nH]n1-c1cccc(Cl)n1	V-ATPase pHluor 11 | V-ATPase pH SP inactive
